Hits are enriched below; roughly 9.3% of the tested compounds scored in any of these assays.
NPC1 promoter act – activates the NPC1 promoter. Huh7 NPC1 promoter luciferase reporter, 24 h. 2.4% of 320,000 active. Potency, µM (titrated, usually from 9.22 µM), without a hit: top-dose activation, hits mostly activators; further: % of control where 0% means no effect; nearly all actives have a fitted effect of over 60% in size
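Huh7 cells stably carrying NPC1 promoter–luciferase, plated in Opti-MEM with 10% FBS for 2 h, were exposed to compound in DMSO for 24 h at 37 °C; luciferase reagent was added for 10 min and luminescence read.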
ELG1 genotoxic – genotoxicity induction in ELG1-luciferase HEK293T cells | HEK293T ELG1-luciferase reporter, luminescence, 16 h | Potency, µM (series often up to 46 µM), for the others: at the highest dose activity change, positive = activation, most hits filed as activators | 1.3% of 330,000 active; further: % of control where 0% means no effect; nearly all actives have a fitted effect of over 60% in size
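Cells (2,000/well) expressing the ELG1-luciferase fusion are dosed by pin tool and kept 16 hr at 37 °C, 5% CO2. Signal comes from ONE-Glo luciferase reagent after 30 min at room temperature.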
FLuc counter – inhibits or activates purified firefly luciferase, miR-21 counter-screen; AID 588342; Potency, µM (titrated, usually from 57.5 µM), for inactives: at the highest dose activity change, negative = inhibition, actives largely listed as inhibitors; P08659; purified FLuc, Km substrates, luminescence inhibition; 6.9% of 360,000 active;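 further: plate controls were vehicle for no effect and reference inhibitor for full effect; nearly all actives have a fitted effect of over 55% in size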
Target sequence (P08659 whole entry, looked up): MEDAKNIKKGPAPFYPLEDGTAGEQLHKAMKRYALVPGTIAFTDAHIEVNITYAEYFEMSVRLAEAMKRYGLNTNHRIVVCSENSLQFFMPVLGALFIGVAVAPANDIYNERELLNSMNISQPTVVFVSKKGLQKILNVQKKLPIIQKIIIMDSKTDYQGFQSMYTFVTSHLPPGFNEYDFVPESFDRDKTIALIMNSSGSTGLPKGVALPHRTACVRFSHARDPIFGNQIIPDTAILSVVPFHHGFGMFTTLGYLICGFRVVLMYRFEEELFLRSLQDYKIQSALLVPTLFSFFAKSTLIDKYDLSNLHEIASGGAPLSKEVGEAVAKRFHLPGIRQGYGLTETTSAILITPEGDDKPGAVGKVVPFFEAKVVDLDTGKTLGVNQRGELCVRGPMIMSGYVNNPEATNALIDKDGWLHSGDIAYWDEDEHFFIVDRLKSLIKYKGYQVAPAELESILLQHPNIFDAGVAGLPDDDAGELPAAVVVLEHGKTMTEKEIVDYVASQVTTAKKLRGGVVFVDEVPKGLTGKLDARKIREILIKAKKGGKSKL
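Purified P. pyralis luciferase, 10 nM final, with Km-level 10 uM D-luciferin and 10 uM ATP in 50 mM Tris acetate pH 7.5, 10 mM Mg acetate, 0.01% Tween-20, 0.05% BSA; 6-point qHTS titration about 60 µM downward; luminescence read.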
SMN2 splice up – SMN2 splice variant enhancement; Potency, µM (highest dose often 46.1 µM), for the others: at the highest dose activity change, positive = activation, most hits filed as activators; HEK293 SMN2-luciferase splicing reporter, luminescence, 30-36 h; AID 1458; 2.8% of 210,000 active; further: % of control where 0% means no effect; nearly all actives have a fitted effect of over 55% in size
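HEK293 cells carry an SMN2 minigene-luciferase reporter in which exon 7 inclusion puts luciferase in frame. Cells were seeded at 2000 cells/well, attached for 10-12 hours, then exposed to compounds for 30-36 hours at 37C before ONE-Glo luminescence.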
Rab9 promoter act – Rab9 promoter activation. Huh7 Rab9 promoter-luciferase reporter, luminescence, 24 h. Potency, µM (highest dose often 9.22 µM), for the others: top-dose activation, negative = inhibition, most hits filed as activators. 2.8% of 320,000 active. AID 485297; further: % of control where 0% means no effect; nearly all actives have a fitted effect of over 60% in size
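Measured in stably transfected Huh7 cells bearing a Rab9 promoter–luciferase construct: 24 h compound treatment at 37 °C, followed by luminescence detection.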
ELG1 DNA repair – inhibitors of ELG1-dependent DNA repair in HEK293T cells; HEK293T ELG1-luciferase reporter, luminescence, 16 h; DNA damage induced by 5-fluorouridine; Potency, µM (highest dose often 46.1 µM), for the others: top-dose activity change, negative = inhibition, usual class: inhibitors; 2.3% of 330,000 active; further: on the % scale 0 is the no-effect control and ±100 the full control effect; nearly all actives have a fitted effect of over 55% in size
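Step one: seed 2,000 cells per well. Step two: pin-transfer compound or DMSO alongside 5-fluorouridine. Step three: incubate 16 hr, 37 °C, 5% CO2. Step four: add ONE-Glo, wait 30 min, read luminescence.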
Active calls of the source: *; ? = inconclusive; . = not tested or not shown; [ ] = another dose, or the depositor's remark. The call rests on the fitted dose curve; in most records, active means well fitted curve in the direction sought with a large enough effect; inconclusive means small, poorly fitted or top-dose-only effect, or another doubt; inactive means no such curve, though single readings can be large; an effect the other way counts as inactive or inconclusive. Potency means the concentration at half of the fitted maximal effect.

SMILES | NPC1 promoter act | ELG1 genotoxic | FLuc counter | SMN2 splice up | Rab9 promoter act | ELG1 DNA repair
Cc1cccc(C(=O)NCC(=O)OCC(=O)c2ccc(C)s2)c1 | . | 2.8% | . | . | . | 17.5%
C=CCNC(=O)c1ccccc1NC(=O)C1COc2ccccc2O1 (configuration not stated) | -40.7% | -11.2% | -4.7% | . | -42.1% | ?
Cc1ccc(C2=N/C(=C\c3cccc(F)c3)C(=O)O2)cc1 | 2.4% | -0.1% | 3.01µM* | . | 1.3% | -4.3%
COc1ccc(/C=C(/NC(=O)c2ccc(C)cc2)C(=O)N2CCCC2)cc1OC | -7.5% | 3.1% | -1.6% | . | 5.3% | -0.6%
Cc1cc(C(=O)N/N=C/c2c(C)nn(-c3ccccc3)c2C)c(C)o1 | 21.7% | 8.2% | 21.3µM* | . | ? | ?
Cc1ccc(NC(=S)c2ccncc2)cc1 | 4.3% | -0.9%[9.26 µM] | ? | . | -0.6% | 12.3%
O=[N+]([O-])c1cc(/C=N/Nc2nc3ccccc3[nH]2)c(O)cc1O | -30.6% | ? | 23.9µM* | -65.2% | -27.9% | ?
COc1ccccc1C(=O)Nc1ccc(C(=O)Nc2ccccc2C(=O)O)cc1 | 1.5% | -8.1% | -0.1% | . | 4.0% | 17.6%
COc1cc(NS(=O)(=O)c2ccc3c(c2)C(C)(C)C(=O)N3C)cc(OC)c1 | -1.8% | -0.1% | 0.5% | . | 0.7% | 26.5%
COc1ccccc1/C=N/NC(=O)c1cccc(NC(=O)c2ccccc2C)c1 | -3.2% | -17.8% | 15.1µM* | . | 1.1% | -0.4%
O=C(Oc1ccc(/C=N/Nc2ccccc2)cc1)c1ccccc1 | 19.6% | ? | ? | -16.7% | 6.5% | ?
O=C(O)c1ccccc1-c1csc(-c2ccccc2)n1 | ? | ? | 15.1µM* | ? | 3.98µM* | ?
CC(=O)c1cccc(NS(=O)(=O)c2ccc(N/C=C/C(=O)c3ccc(F)cc3)cc2)c1 | -8.9% | 2.1% | 5.2% | -99.2% | -21.9% | ?
COc1cc(S(=O)(=O)N2CCOCC2)ccc1NC(=O)c1cc2c(s1)CCC2 | -1.4% | -1.9% | 6.2% | 6.3% | -8.0% | -26.9%
c1ccc(OCCSc2nnnn2C2CCCCC2)cc1 | 0.562µM* | ? | 2.13µM* | 11.2µM* | 1µM* | ?
O=C(c1cc(COc2cccc(C(F)(F)F)c2)on1)N1CCC(c2ccccc2)CC1 | -0.2% | -11.7% | 6.0% | . | -3.8% | -2.8%
COc1ccc(C2=NN(c3ccc(C(=O)O)cc3)C(c3ccc(OC)c(OC)c3)C2)cc1 (configuration not stated) | 16.1% | 23.1µM* | ? | . | 9.6% | ?
O=C(Nc1cccc(F)c1)NC1CCCCC1 | ? | ? | 23.9µM* | 17.8µM* | ? | ?
CCOC(=O)N1CCN(C(=O)CSCc2ccccc2)CC1 | ? | 17.5% | ? | 11.2µM* | ? | ?
CC(=O)Nc1ccc(SCC(=O)c2cc(C)n(CC(F)(F)F)c2C)cc1 | 3.16µM* | ? | -17.5% | -4.6% | 2.82µM* | ?
COc1cccc(-c2ccc3ncnc(NCc4cccc(F)c4)c3c2)c1 | -2.3% | . | -1.3% | . | -2.1% | .
COCC(=O)N(C)C[C@H]1N[C@@](C)(C(=O)OC)[C@H]2C(=O)N(Cc3ccccc3)C(=O)[C@@H]12 | . | 1.5% | . | . | . | 16.7%
Cc1nn(Cc2ccc(Cl)c(Cl)c2)c(C)c1NC(=O)c1cc(CC(C)C)on1 | -5.1% | ? | 1.3% | -69.6% | -3.1% | ?
O=C(c1cc2ccccc2oc1=O)N(Cc1ccccc1)C1CCS(=O)(=O)C1 (configuration not stated) | ? | ? | 21.3µM* | -5.8% | ? | ?
C/C(=N\Nc1ccc(F)cc1F)c1ccc(Br)s1 | 10.0% | 4.9% | ? | 3.2% | 2.5% | ?
SMILES | NPC1 promoter act | ELG1 genotoxic | FLuc counter | SMN2 splice up | Rab9 promoter act | ELG1 DNA repair
Cc1nnsc1C(=O)N/N=C/c1ccc2ccccc2c1O | -17.6% | -8.4% | ? | . | -28.3% | ?
Cc1nn(CC(=O)NC(C)C)c(C)c1[N+](=O)[O-] | -0.1% | -1.6% | -0.3% | -9.3% | 12.3% | -13.1%
Nc1ncccc1OCc1ccc(Cl)c(Cl)c1 | 2.82µM* | ? | 7.57µM* | . | 1.41µM* | ?
O=C(N/N=C\c1ccncc1)c1ccc(Cl)s1 | 13.6% | 14.9% | 16.9µM* | . | 4.1% | 20.3%
CCc1cc2c(=O)c(-c3nc(C)cs3)coc2cc1O | 2.0% | ? | 1.9µM* | . | ? | ?
O=C(CNC(=O)c1cccc(Br)c1)NCCc1nc2ccccc2[nH]1 | -2.6% | -2.1% | 1.6% | -15.7% | -0.4% | 11.2%
CNC(=O)COc1coc(CN2CCN(c3ccccc3OC)CC2)cc1=O | 0.9% | 5.0% | -1.8% | . | -1.3% | -12.9%
O=C(CCS(=O)(=O)c1ccc(Cl)cc1)Nc1nc(-c2ccncc2)cs1 | -2.3% | -2.5% | 3.7% | . | -0.3% | 7.3µM*
COc1ccccc1CCNC(=O)C(=O)NCC1OCCN1S(=O)(=O)c1cc(F)ccc1F (configuration not stated) | 0.0% | 0.4% | 8.0% | . | -2.7% | 0.0%
COc1ccccc1C(=O)NC1=NC(c2ccc(Br)cc2)CC(=O)N1 (configuration not stated) | . | . | 4.78µM* | 11.2µM* | . | .
Cc1ccc(S(=O)(=O)N(C)C)cc1NC(=O)COC(=O)/C=C/c1cnc2ccccc2n1 | 0.7% | 26.5% | 16.9µM* | 7.8% | 6.5% | 13.8%
COc1cc2c(cc1OC)CN(CC(=O)Nc1ccc(C)c(C)c1)CC2 | 1.3% | -2.7% | 0.5% | . | 2.3% | ?
Cc1ccc(-c2nc3ccccc3c(=O)o2)cc1 | ? | ? | 4.26µM* | . | 3.16µM* | ?
CC1CC[C@@]2(C(=O)O)CC[C@]3(C)C(=CCC4[C@@]5(C)CCC(O)C(C)(C)C5CC[C@@]43C)C2C1C (some centres not stated) | . | . | . | 10.6% | . | .
CCCCC(=O)Nc1ccc(OCc2cc(=O)n3c(C)csc3n2)cc1 | . | . | -1.4% | -9.3% | . | .
COc1ccc(/C=N\NC(=O)c2cc(O)c(O)c(O)c2)cc1COc1ccc(C(=O)OCC(C)C)cc1 | -6.4% | ? | 23.9µM* | . | 4.4% | ?
Cc1ccc(-c2noc(C3CCCN(S(=O)(=O)c4ccc5ccccc5c4)C3)n2)o1 (configuration not stated) | -0.5% | 5.0% | ? | -13.0% | -7.3% | -14.1%
CCN1CCN(C(=O)c2ccc(-c3nc4ccccc4s3)s2)CC1 | ? | 13.8% | ? | 11.2µM* | 2.24µM* | ?
Cc1ccccc1NC(=O)/C(C#N)=C/c1ccc(Cl)cc1Cl | . | . | -13.5% | 2.3% | . | .
CCOc1ccc(S(=O)(=O)N2CCC(C(=O)Nc3cc(S(C)(=O)=O)ccc3Cl)CC2)cc1 | -4.7% | -0.8% | 0.1% | . | -3.3% | 0.4%
